# Assay results as given in PubChem BioAssay AID1159580 (chemical genetic matrix, 2015).
# “And” between values parts separate entries of the source, which are not always exact repeats. Equal entries are not always repeated. Out of some 5,500 compounds screened, about 2,000 (36%) were called active. Roughly 18% stayed inconclusive and do not appear here. Some of the results follow. Unmarked numbers belong to inactive results. Rule as the data show it: active = normalized growth mostly below about 0.91 (no sharp cut-off); inconclusive = no clear call, values can overlap the other calls; inactive = mostly above about 0.92.
# Assay: chemical genetic growth profiling, strain panel (AID 1159580);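 also: tested at 20 µM; growth read once vehicle control cultures reached saturation at 30 °C; 1 = growth at the plate median or of vehicle wells; lower values mean less growth of the strain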
# Conditions: S. cerevisiae deletion strains, growth OD
smiles,measurement,setting,value
COc1cc(OC)c2ccc(=O)oc2c1,normalized growth,"locus YAL013W, strain DEP1, hits give low values",1.01
same,normalized growth,"locus YAL021C, strain ccr4, hits give low values",1
same,normalized growth,"locus YAL026C, strain drs2, hits give low values",0.964
same,normalized growth,"locus YAL030W, strain snc1, hits give low values",0.976
same,normalized growth,"locus YBL061C, strain skt5, hits give low values",0.966
same,normalized growth,"locus YBR009C, strain hhf1, hits give low values",0.935
same,normalized growth,"locus YBR021W, strain FUR4, hits give low values",0.949
same,normalized growth,"locus YBR023C, strain chs3, hits give low values",0.964
same,normalized growth,"locus YBR171W, strain sec66, hits give low values",0.972
same,normalized growth,"locus YBR229C, strain ROT2, hits give low values",1.01
same,normalized growth,"locus YBR231C, strain swc5, hits give low values",0.963
same,normalized growth,"locus YBR279W, strain paf1, hits give low values",0.973
same,normalized growth,"locus YCL011C, strain gbp2, hits give low values",0.962
same,normalized growth,"locus YCL016C, strain dcc1, hits give low values",0.968
same,normalized growth,"locus YCL029C, strain bik1, hits give low values",1
same,normalized growth,"locus YCL061C, strain MRC1, hits give low values",0.974
same,normalized growth,"locus YCL069W, strain vba3, hits give low values",0.992
same,normalized growth,"locus YCR088W, strain abp1, hits give low values",0.984
same,normalized growth,"locus YDL005C, strain med2, hits give low values",0.987
same,normalized growth,"locus YDL035C, strain GPR1, hits give low values",0.99
same,normalized growth,"locus YDL040C, strain nat1, hits give low values",0.974
same,normalized growth,"locus YDL074C, strain BRE1, hits give low values",0.979
same,normalized growth,"locus YDL101C, strain DUN1, hits give low values",1.01
same,normalized growth,"locus YDL134C, strain PPH21, hits give low values",0.992
same,normalized growth,"locus YDL185W, strain tfp1, hits give low values",0.982
same,normalized growth,"locus YDL192W, strain arf1, hits give low values",0.988
same,normalized growth,"locus YDR001C, strain nth1, hits give low values",0.975
same,normalized growth,"locus YDR069C, strain doa4, hits give low values",0.951
same,normalized growth,"locus YDR101C, strain arx1, hits give low values",0.994
same,normalized growth,"locus YDR137W, strain rgp1, hits give low values",0.922
same,normalized growth,"locus YDR150W, strain NUM1, hits give low values",1
same,normalized growth,"locus YDR159W, strain sac3, hits give low values",0.971
same,normalized growth,"locus YDR162C, strain NBP2, hits give low values",1
same,normalized growth,"locus YDR195W, strain ref2",1.19 [resistant] (active)
same,normalized growth,"locus YDR297W, strain sur2, hits give low values",0.978
same,normalized growth,"locus YDR318W, strain mcm21, hits give low values",1
same,normalized growth,"locus YDR334W, strain swr1, hits give low values",0.962
same,normalized growth,"locus YDR335W, strain msn5, hits give low values",0.974
same,normalized growth,"locus YDR388W, hits give low values",1.01
same,normalized growth,"locus YDR392W, strain spt3, hits give low values",0.736 (active)
same,normalized growth,"locus YDR502C, strain sam2, hits give low values",0.989
same,normalized growth,"locus YEL003W, strain gim4, hits give low values",0.973
same,normalized growth,"locus YEL037C, strain rad23, hits give low values",0.961
same,normalized growth,"locus YEL061C, strain CIN8 (second series), hits give low values",0.964
same,normalized growth,"locus YEL061C, strain CIN8, hits give low values",1
same,normalized growth,"locus YER015W, strain faa2, hits give low values",0.973
same,normalized growth,"locus YER016W, strain bim1, hits give low values",0.975
same,normalized growth,"locus YER110C, hits give low values",0.983
same,normalized growth,"locus YER111C, strain swi4, hits give low values",0.965
same,normalized growth,"locus YER155C, strain BEM2 (second series), hits give low values",0.661 (active)
same,normalized growth,"locus YER155C, strain BEM2, hits give low values",0.999
same,normalized growth,"locus YER167W, strain BCK2, hits give low values",1.02
same,normalized growth,"locus YFR010W, strain ubp6, hits give low values",0.951
same,normalized growth,"locus YGL078C, strain dbp3, hits give low values",0.995
same,normalized growth,"locus YGL086W, strain mad1, hits give low values",1
same,normalized growth,"locus YGL167C, strain pmr1, hits give low values",0.965
same,normalized growth,"locus YGL173C, strain kem1, hits give low values",0.945
same,normalized growth,"locus YGL227W, strain vid30, hits give low values",0.974
same,normalized growth,"locus YGL240W, strain doc1, hits give low values",0.868 (active)
same,normalized growth,"locus YGL248W, strain PDE1, hits give low values",1.01
same,normalized growth,"locus YGL253W, strain hxk2, hits give low values",0.974
same,normalized growth,"locus YGR078C, strain PAC10, hits give low values",0.989
same,normalized growth,"locus YGR135W, strain pre9, hits give low values",0.977
same,normalized growth,"locus YGR229C, strain SMI1, hits give low values",0.993
same,normalized growth,"locus YGR252W, strain gcn5, hits give low values",0.846
same,normalized growth,"locus YHR013C, strain ard1, hits give low values",0.944
same,normalized growth,"locus YHR027C, strain rpn1, hits give low values",0.981
same,normalized growth,"locus YHR030C, strain SLT2, hits give low values",1.01 and 0.997
same,normalized growth,"locus YHR079C, strain IRE1 (second series), hits give low values",1.01
same,normalized growth,"locus YHR079C, strain IRE1, hits give low values",0.989
same,normalized growth,"locus YHR094C, strain hxt1, hits give low values",1
same,normalized growth,"locus YHR129C, strain ARP1, hits give low values",1.01
same,normalized growth,"locus YHR142W, strain chs7, hits give low values",0.955
same,normalized growth,"locus YHR200W, strain rpn10, hits give low values",0.988
same,normalized growth,"locus YIL066C, strain RNR3, hits give low values",1.01
same,normalized growth,"locus YIL073C, strain SPO22, hits give low values",0.982
same,normalized growth,"locus YIL125W, strain kgd1, hits give low values",1
same,normalized growth,"locus YIR030C, strain dcg1, hits give low values",1
same,normalized growth,"locus YJL092W, strain hpr5, hits give low values",0.972
same,normalized growth,"locus YJL095W, strain BCK1 (second series), hits give low values",0.98
same,normalized growth,"locus YJL095W, strain BCK1, hits give low values",0.985 and 1.01
same,normalized growth,"locus YJL115W, strain asf1, hits give low values",0.969
same,normalized growth,"locus YJL129C, strain trk1, hits give low values",0.995
same,normalized growth,"locus YJL134W, strain LCB3, hits give low values",1.01
same,normalized growth,"locus YJL154C, strain vps35, hits give low values",0.984
same,normalized growth,"locus YJL164C, strain tpk1, hits give low values",0.962
same,normalized growth,"locus YJL166W, strain qcr8, hits give low values",0.945
same,normalized growth,"locus YJL168C, strain set2, hits give low values",1
same,normalized growth,"locus YJL187C, strain SWE1 (second series), hits give low values",1.01
same,normalized growth,"locus YJL187C, strain SWE1, hits give low values",0.97
same,normalized growth,"locus YJR043C, strain POL32, hits give low values",0.993
same,normalized growth,"locus YJR066W, strain TOR1, hits give low values",0.958
